# Bioassay records: PubChem BioAssay, National Center for Advancing Translational Sciences (NCATS)
# In the library only some 7.5% were active in any assay of this set; here they are far more common.
# FLuc counter: firefly luciferase modulation, counter-screen for miR-21 project; purified FLuc, Km substrates, luminescence inhibition; Potency, µM (doses to about 57.5 µM), actives largely listed as inhibitors; 360,000 tested, 6.9% active; also: nearly all actives have a fitted effect of over 55% in size
# Target sequence (P08659 whole entry, looked up): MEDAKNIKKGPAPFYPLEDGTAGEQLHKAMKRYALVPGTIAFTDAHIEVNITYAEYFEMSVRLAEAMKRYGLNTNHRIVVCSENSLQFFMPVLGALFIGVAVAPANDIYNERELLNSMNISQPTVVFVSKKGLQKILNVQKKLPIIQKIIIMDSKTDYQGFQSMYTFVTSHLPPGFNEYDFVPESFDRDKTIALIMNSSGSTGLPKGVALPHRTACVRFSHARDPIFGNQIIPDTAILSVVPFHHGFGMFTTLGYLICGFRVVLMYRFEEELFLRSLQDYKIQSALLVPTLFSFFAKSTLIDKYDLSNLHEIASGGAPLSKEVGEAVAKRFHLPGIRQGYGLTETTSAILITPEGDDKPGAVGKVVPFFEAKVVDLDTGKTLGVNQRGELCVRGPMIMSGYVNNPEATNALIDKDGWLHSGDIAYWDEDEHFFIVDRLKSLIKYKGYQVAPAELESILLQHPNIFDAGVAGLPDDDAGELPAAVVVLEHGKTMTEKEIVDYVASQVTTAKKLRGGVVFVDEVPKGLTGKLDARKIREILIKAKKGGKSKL
#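 Purified P. pyralis luciferase, 10 nM final, with Km-level 10 uM D-luciferin and 10 uM ATP in 50 mM Tris acetate pH 7.5, 10 mM Mg acetate, 0.01% Tween-20, 0.05% BSA; 6-point qHTS titration about 60 µM downward; luminescence read.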
# NPC1 prom act: activators of NPC1 promoter; Potency, µM (series often up to 9.22 µM), most hits filed as activators; Huh7 NPC1 promoter luciferase reporter, 24 h; 320,000 tested, 2.4% active; also: nearly all actives have a fitted effect of over 60% in size
#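 Quantitative HTS used a cell-based reporter: Huh7 cells stably bearing the NPC1 promoter upstream of luciferase were treated with compounds for 24 h, and promoter activation was read as luminescence.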
# Rab9 prom act: activators of Rab9 promoter | Huh7 Rab9 promoter-luciferase reporter, luminescence, 24 h | Potency, µM (top dose mostly 9.22 µM), hits mostly activators | 320,000 tested, 2.8% active | AID 485297; also: nearly all actives have a fitted effect of over 60% in size
#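 Huh7 cells stably carrying Rab9 promoter–luciferase reporter, plated 1500 cells/well, compound added after 2 h and incubated 24 h at 37 °C; luciferase luminescence then read after 10 min with detection reagent.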
# SMN2 splice up: enhancers of SMN2 splice variant expression; HEK293 SMN2-luciferase splicing reporter, luminescence, 30-36 h; Potency, µM (titrated, usually from 46.1 µM), most hits filed as activators; 210,000 tested, 2.8% active; AID 1458; also: nearly all actives have a fitted effect of over 55% in size
#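 HEK293 cells carry an SMN2 minigene-luciferase reporter in which exon 7 inclusion puts luciferase in frame. Cells were seeded at 2000 cells/well, attached for 10-12 hours, then exposed to compounds for 30-36 hours at 37C before ONE-Glo luminescence.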
# ELG1 genotoxic: genotoxicity induction in ELG1-luciferase HEK293T cells | AID 504466 | HEK293T ELG1-luciferase reporter, luminescence, 16 h | Potency, µM (series often up to 46 µM), most hits filed as activators | 330,000 tested, 1.3% active; also: nearly all actives have a fitted effect of over 60% in size
#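 Reporter readout depends on ELG1 protein level, which increases with genetic stress. After 16 hr compound exposure at 37 °C, luciferase activity was quantified using ONE-Glo.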
# A number is an active result; . = inactive; ? = inconclusive; / = not tested or not shown; [ ] = remark or other dose. Calls follow the shape of the dose curve; as a rule, active = well fitted curve in the direction sought with a large enough effect; inconclusive = small, poorly fitted or top-dose-only effect, or another doubt; inactive = no such curve, though single readings can be large; an effect the other way counts as inactive or inconclusive.
SMILES,FLuc counter,NPC1 prom act,Rab9 prom act,SMN2 splice up,ELG1 genotoxic
O=C(Cc1ccccc1F)OCC(=O)N1CCc2ccccc21,6.7µM,.,.,.,.
CCOC(=O)CNC(=O)C1COc2ccccc2O1 (stereo not given),.,.,.,/,.
COc1ccc([C@]23Cc4cc(OC)c(OC)cc4C(O2)c2c(cc(C)n(Cc4ccccc4)c2=O)O3)cc1,?,.[1.84 µM],.[1.84 µM],/,/
CCCCCn1cnc2sc(-c3ccccc3)cc2c1=O,6.7µM,2.5µM,2.2µM,?,.
O=C(CSc1nnc(NC(=O)c2ccco2)s1)Nc1ccccc1F,15.1µM,.,.,.,.
CCOC(=O)C(C)Sc1nc(-c2ccccc2)ccc1C#N (stereo not given),.,/,/,.,/
CCc1ccc(C(=O)c2cn(CC(=O)NCc3ccc(C)cc3)c3nc(C)ccc3c2=O)cc1,.,/,/,/,/
CC(=O)c1ccc(NC(=O)c2noc3c2CCc2ccccc2-3)cc1,.,/,/,.,/
O=c1c2ccccc2c(/C=N/c2nnc(Cc3ccccc3)s2)c(O)n1-c1ccc(Cl)cn1,1.9µM,.,.,.,.
COc1ccc(-c2cc(C(=O)Nc3cccc(Cl)c3)no2)cc1,0.76µM,1µM,1.1µM,/,1.8µM
COCCNC(=O)c1cc(-c2ccc3c(c2)OCO3)on1,6.75µM,1.58µM,2.51µM,11.2µM,?
Cc1ccn2c(Nc3ccc4c(c3)OCCO4)c(-c3ccc(C)o3)nc2c1,13.5µM,/,/,?,/
COc1cccc(/C=N/NC(=O)c2ccoc2C)c1,11µM,2.5µM,1.6µM,/,?
CCOC(=O)c1c(C)[nH]c(C(=O)CSc2ccccc2)c1C,0.54µM,0.56µM,0.4µM,/,0.65µM
CCOc1cc(N2CCOCC2)c(OCC)cc1NC(=O)c1nn(CC)c(=O)c2ccccc12,.,.,.,/,.
CNC(=S)/N=C/NOCc1ccc(Cl)cc1Cl,.,.,.,.,.
CC(=O)c1ccccc1C(=O)N1CCCC(N2CCN(Cc3ccc4c(c3)OCO4)CC2)C1 (stereo not given),.,.,.,/,.
CCN=c1scc(-c2ccco2)n1/N=C/c1ccc(O)cc1,6.7µM,?,?,?,12µM
Cc1cc(=O)n2[nH]c(-c3ccccc3Cl)cc2n1,23.9µM,.,.,.,.
c1ccc2c(c1)Cn1c-2nc2ccccc21,6µM,1.4µM,1.1µM,10µM,?
O=c1c2cc(-c3ccccc3)sc2ncn1/N=C/c1ccco1,8.5µM,?,3.5µM,.,?
COC(=O)[C@@]1(Cc2ccccc2)[C@H]2c3cc(C(=O)N(C)C)n(Cc4cc(F)c(F)c(F)c4)c3C[C@H]2CN1C(=O)c1ccccc1,/,/,/,.,/
CC(C)C[C@@H](CC(=O)N[C@@H](CCC(=O)O)CC(=O)O)NC(=O)[C@@H]1CCCC[C@H]1NC(=O)C[C@H](CCCN)NC(=O)C[C@H](CO)NC(=O)[C@@H]1CNCC[C@H]1N,/,/,/,.,/
COc1c(OC(C)=O)ccc(/C=C/c2ccc3cccc(OCc4ccccc4)c3n2)c1[N+](=O)[O-],1.5µM,?,?,.[1.84 µM],.
Cc1nnc(SCC(=O)Nc2sc3c(c2C#N)CCCCC3)n1N,21µM,.,.,.,?
SMILES,FLuc counter,NPC1 prom act,Rab9 prom act,SMN2 splice up,ELG1 genotoxic
COc1ccc(-n2cnc3cc(NS(=O)(=O)c4ccc(C)cc4)ccc32)cc1,.,.,.,.,.
CS(=O)(=O)N1CCN(c2ccccc2NC(=O)c2ccco2)CC1,.,.,.,.,.
COc1cccc(-n2c(SCC(N)=O)nc3c([nH]c4ccccc43)c2=O)c1,.,.,.,13µM,.
Cc1csc2c(N3CCN(C(=O)NC(C)(C)C)CC3)ncnc12,.,.,.,/,.
COc1ccc2nc3ccccc3nc2c1N,4.8µM,2.2µM,3.2µM,/,18µM
O=C(c1ccc(Br)o1)N1CCc2ccccc21,4.8µM,2.2µM,2.5µM,/,?
CCOC(=O)[C@@H](C)N(Cc1ccc(OC)cc1)S(=O)(=O)N(Cc1ccccc1)[C@H](C(=O)OC)C(C)C,.,.,.,/,.
CC(=O)Nc1ccc(NC(=O)c2sc3nc4n(c(=O)c3c2C)CCCCC4)cc1,.,.,.,.,.
COc1ccc2oc(C(=O)OCC(=O)N3CCCCC3C)c(C)c2c1 (stereo not given),/,/,/,/,.
CN(C)c1ccc(NC(=O)/C=C/c2c(Cl)cccc2Cl)cc1,8.49µM,.,.,?,.
O=C(Cn1nnc(-c2ccc(N3CCOCC3)cc2)n1)N1CCOCC1,11µM,?,.,/,.
CN(C(=O)CSc1nc(-c2ccccc2)no1)c1ccc(F)cc1,.,/,/,/,/
O=C1C([N+](=O)[O-])=C(O)c2cccc3cccc1c23,?,.,.,/,.
Cc1occc1C(=O)Nc1cccc([N+](=O)[O-])c1,.,.,.,.,.
COc1ccc2cc(C3=CCCCC3)ncc2c1,0.849µM,2µM,?,/,?
O=c1onc2cnc3ccccc3n12,/,.,.,?,/
CCOc1ccc(C(=O)COC(=O)CNC(=O)C2CCCCC2)cc1,9.53µM,.,.,/,.
Cc1ccc(C)c(N2CCN(C(=O)c3noc4c3CCCCC4)CC2)c1,.,/,/,/,/
CC(C)(C)c1ccc(OCCC(=O)OCC(=O)NCc2ccccc2)cc1,19µM,.,.,/,.
CC(NC(N)=O)C(=O)OCC(=O)c1ccc(-c2ccccc2)cc1 (stereo not given),12µM,.,.,.,.
COc1ccc(OCCSc2nc(N)cc(=O)[nH]2)cc1,.,.,.,/,.
O=C(Nc1ccc(O)cc1)c1cccc(Oc2ccc([N+](=O)[O-])cc2)c1,.,.,.,/,.
S=C(Nc1ccc2nsnc2c1)N1CCCC1,?,.,.,/,.
COc1ccccc1Nc1ncc(-c2cccs2)s1,2.7µM,?,2.8µM,22µM,?
COc1ccc(/C=C/C(=O)c2ccc(C(=O)/C=C/c3ccc(OC)c(OC)c3)cc2)cc1OC,.,.,.,/,.
SMILES,FLuc counter,NPC1 prom act,Rab9 prom act,SMN2 splice up,ELG1 genotoxic
O=C(Nc1ccccc1)Nc1ccccc1Br,24µM,?,4µM,.,?
CC(C)(C)C(=O)Nc1ccccc1C(=O)Nc1ccccn1,.,.,.,.,.
Cc1csc(CNc2ncnc3ccc(-c4ccc5c(ccn5C)c4)cc23)c1,?,.,.,/,/
CC(=O)c1sc(Nc2nc3cc4c(cc3s2)OCO4)nc1C,3.79µM,3.55µM,2µM,11.2µM,?
O=C(NC(=O)c1ccccc1)Nc1ccccn1,0.27µM,.,1.3µM,/,?
O=C(/C=C/c1ccccc1Cl)Nc1ccccc1,0.757µM,?,0.447µM,/,?
O=C(O)c1ccccc1-c1ccccc1C(=O)Nc1ccc2c(c1)CCC2,.,.,.,/,.
O=C(Nc1ccc(Br)cn1)c1ccc(Br)s1,4.3µM,?,0.79µM,/,?
O=C(CSc1nnc2ccccn12)N1CCc2ccccc21,13µM,2.8µM,3.2µM,13µM,?
